We go through 17 molecules from PubChem BioAssay (NCI).

This is part of a sample that, as a whole, favours compounds with a hit. Of some 83,000 tested, about 20% had one in any assay.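 Growth was measured after 48 h exposure to one concentration of compound in 96-well plates. Values under 10 count as active.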 Values without a mark were called inactive. Activity calls are given as the source filed them.

Common to all, as to experiment: NCI-60 one-dose screen, 48 h (100 = growth as untreated, 0 = no growth, -100 = all killed)
Common to all, as to conditions: 10 µM unless noted

The test system of assay [1] is HCT-15 colon.
Assay [2] relates to HT29 colon.
The test system of assay [3] is SNB-75 CNS.
In assay [4] the test system is SNB-19 CNS.
Assay [5] deals with U251 CNS.
Assay [6] relates to PC-3 prostate.
Assay [7] concerns SK-MEL-5 melanoma.
The subject of assay [8] is UACC-62 melanoma.
The subject of assay [9] is LOX IMVI melanoma.
Assay [10] has as its system SK-MEL-28 melanoma.
Assay [11] has as its system EKVX NSCLC.
Assay [12] has as its system SN12C renal.
The subject of assay [13] is UO-31 renal.
Assay [14] concerns TK-10 renal.
Assay [15] relates to ACHN renal.
The subject of assay [16] is CAKI-1 renal.
Assay [17] concerns CCRF-CEM leukemia.
Assay [18] relates to MOLT-4 leukemia.
Assay [19] deals with SK-MEL-2 melanoma.
Assay [20] has as its system A498 renal.

Turning to `CCCCC1COc2cccc3c(SCC(=O)N(C)c4cccc5ccccc45)cc[n+]1c23` (stereo unspecified), the growth in assay [1] was 94.3%; in assay [2], 103%; in assay [3], 104%; in assay [4] it was 98.7%; in assay [5] it was 99.3%; in assay [6], 95.8%. Also, the growth was 98.5% in assay [7]; 99.9% in [8]; 91.2% in assay [9]; 111% in assay [10]; 109% in assay [11]; 98.7% in assay [12]. The growth was 94.1% in [13]; 96.2% in [14]; 104% in [15]; 98.7% in [16]; 99.8% in [17]; 102% in [18].
Consider `O=C1Nc2ccc(Cl)cc2/C1=N/N=C(c1ccccc1)c1ccccc1`, for which the growth was 87.2% in assay [1]; 98.3% in assay [2]; 74.5% in assay [3]; 62.7% in assay [4]; 94.5% in [5]; 86.2% in [6]. Further, the growth in [7] was 99%; in assay [8], 84.6%; in assay [9], 87.5%; in [10] it was 117%; in [19] it was 103%; in assay [12], 93.7%. For the same molecule, the growth in assay [13] is 63.9%; in [14], 111%; in assay [15], 87.5%; in [16], 63%; in assay [17] it was 92.7%; in assay [18] it was 93.3%.
Regarding `NC1=NC(c2ccccc2OS(=O)(=O)c2ccc(Br)cc2)n2c(nc3ccccc32)N1` (stereo unspecified), the growth is 102% in [1]; 92.1% in assay [2]; 80.2% in assay [3]; 98.1% in assay [4]; 86.9% in assay [5]; 80.1% in assay [6]. The growth is 91% in [7]; 82.7% in assay [8]; 102% in assay [10]; 101% in assay [19]; 99.1% in assay [11]; 87.7% in assay [12]. Also, the growth in assay [13] was 73.5%; in [14] it was 99%; in assay [15], 94.5%; in [16] it was 104%; in [20], 101%; in assay [18] it was 79.3%.
With `O=C1c2ccccc2-c2nnc(-c3ccc(Br)cc3)cc21`, the growth was 59.8% in assay [1]; 82.5% in assay [2]; 36.9% in [3]; 87.1% in assay [4]; 28.8% in [5]; 51.3% in assay [6]. The growth is 51.1% in assay [7]; 16% in assay [8]; 1.78% (active) in [9]; 13.8% in [10]; -0.262% (active) in assay [19]; 27.9% in [12]. For the same molecule, the growth in assay [13] was 46.9%; in assay [15], 34.8%; in [16], 60.3%; in assay [20], 97%; in assay [17], 20.7%; in assay [18] it was 4.61% (active).
In the case of `CC(C)OC1=C(Cl)C(=O)c2ccccc2C1=O`, the growth was 51.4% in [1]; 113% in assay [2]; 75.8% in assay [3]; 90.1% in [4]; 57.4% in [5]; 69.1% in [6]. For the same molecule, the growth was 96.8% in assay [7]; 86.5% in assay [9]; 101% in [10]; 103% in [11]; 90.5% in assay [12]; 76.7% in [13]. Moreover, the growth in assay [14] was 110%; in assay [15] it was 98.5%; in assay [16], 106%; in assay [20], 112%; in assay [18] it was 39.8%.
In the case of `O=C(CCc1nnc2sc(/C=C\c3ccccc3)nn12)c1nc2ccccc2[nH]1`, the growth was 99.6% in assay [1]; 36.8% in assay [2]; 87.9% in assay [3]; 110% in assay [4]; 89.1% in [5]; 77.1% in [6]. In addition, the growth in [7] is 75.9%; in assay [8], 103%; in assay [9], 75.3%; in assay [10] it was 93.3%; in [11], 88.6%; in assay [12], 91.9%. The growth is 70.4% in assay [13]; 113% in assay [14]; 99.5% in [15]; 93.4% in assay [16]; 65.2% in [20]; 62.8% in [18].
Regarding `Cc1c(C)n(CC(O)CNC2CCCCC2C)c2ccccc12` (stereo unspecified), the growth was -16.2% (active) in assay [1]; -49.6% (active) in assay [2]; -38.7% (active) in assay [3]; 62% in [4]; -52.1% (active) in assay [5]; -24% (active) in assay [6]. In addition, the growth is -86.2% (active) in assay [7]; -84.7% (active) in assay [8]; -83.1% (active) in assay [9]; -85.2% (active) in assay [10]; -87.5% (active) in [13]; -41.3% (active) in [15]. Also, the growth is -38.7% (active) in assay [16], 63.3% in assay [20], -9.05% (active) in assay [17] and 4.33% (active) in assay [18].
Consider `Cc1c(NCC(=O)Nc2nc3ccccc3[nH]2)c(=O)n(-c2ccccc2)n1C`, for which the growth is 94.5% in assay [1]; 105% in [2]; 94.3% in assay [3]; 97% in assay [4]; 96.7% in [5]; 92.7% in [6]. Further, the growth in assay [7] is 100%; in [8] it was 102%; in assay [9] it was 97.1%; in assay [10], 110%; in assay [12], 99.4%; in [13], 81.5%. In addition, the growth is 117% in assay [14]; 97.3% in assay [15]; 97.9% in assay [16]; 74% in assay [20]; 93.3% in [17]; 104% in assay [18].
Take `CCCCc1ccc(C(O)(CCN2CC3CCC(CC3)C2)c2ccccc2)cc1` (stereo unspecified): the growth in assay [1] was 65.7%; in [2], 68.8%; in assay [3] it was 116%; in assay [4], 108%; in assay [5] it was 83.3%; in assay [6], 94.3%. Moreover, the growth is 101% in assay [7]; 108% in assay [8]; 103% in [9]; 102% in assay [10]; 87.4% in [11]; 95.7% in assay [12]. Moreover, the growth was 65.3% in assay [13]; 104% in [14]; 94.5% in [15]; 92.6% in [16]; 77% in [20]; 80.9% in [18].
As to `CCC12CCC3c4ccc(O)cc4CCC3C1CC(O)C2O` (stereo unspecified), the growth in assay [1] was 57.4%; in assay [2] it was 96.9%; in assay [3] it was 65.8%; in [4], 90.1%; in [5], 56.5%; in assay [6], 85.5%. Besides, the growth in [7] is 63.4%; in [8], 67.6%; in assay [9] it was 81%; in assay [10] it was 67.2%; in [11] it was 83.7%; in [12] it was 82.5%. The growth in assay [13] is 65.9%; in [14], 85.3%; in assay [15], 103%; in assay [16] it was 59.4%; in assay [20], 67.1%; in assay [18] it was 69.4%.
Take `COc1c(O)c2c3c(c1OC)-c1ccccc1CC3N(S(=O)(=O)c1ccc(C)cc1)CC2` (stereo unspecified): the growth in assay [1] is 37.3%; in assay [2], 121%; in [3], 22.8%; in assay [4] it was 61.6%; in assay [5] it was 22.5%; in assay [6], 48.5%. Also, the growth is 21.8% in assay [7]; 58% in [8]; 51.7% in [9]; 53.2% in assay [10]; 106% in [11]; 50% in [12]. For the same molecule, the growth in [13] is 48%; in assay [14] it was 83.4%; in [15], 50%; in [16], 51.1%; in assay [20] it was 88.3%; in assay [17], 1.29% (active). For the same molecule, the growth in assay [18] is 30.7%.
In the case of `CCOC(=O)c1c(Cl)c2c(n1Cc1ccc(OC)cc1)-c1oncc1CCC2`, the growth in [1] is 83.7%; in assay [2], 78.8%; in [3] it was 75%; in assay [4], 89.1%; in assay [5] it was 89.3%; in assay [6], 58.6%. The growth is 72.1% in [7]; 73.6% in assay [8]; 77.8% in [9]; 101% in assay [10]; 57.6% in assay [12]; 66.2% in assay [13]. The growth in [14] was 84.8%; in [15], 73.9%; in assay [16], 56.1%; in [20], 65.5%; in [17] it was 62.2%; in assay [18] it was 72.1%.
`COc1cc(/C=N/NC(=O)c2cnn3c2NC(c2ccccc2)C3)cc(OC)c1OC` (stereo unspecified): the growth in [1] was 37.7%; in assay [2], 20.5%; in assay [3], 52.4%; in assay [4] it was 66.2%; in assay [5], 66.9%; in [6], 56.2%. The growth in [7] is 50.4%; in [8], 57.4%; in assay [9] it was 61.3%; in [10], 70.4%; in [19] it was 47.6%; in assay [12], 87.4%. In addition, the growth in assay [13] is 68.9%; in assay [14] it was 85.7%; in assay [15] it was 80.2%; in assay [16], 42.1%; in assay [18], 80.5%.
As for `COc1ccc(NS(=O)(=O)c2ccc(-c3cnc(C4CC4)o3)cc2)cc1`, the growth in [1] was 29.7%; in assay [2] it was 19%; in assay [3], 44.9%; in [4], 67.8%; in [5], 56.5%; in assay [6], 67%. The growth in assay [7] is 51.3%; in [8], 49.4%; in assay [9], 50.8%; in assay [10] it was 66.3%; in assay [11] it was 69.9%; in [12], 81.5%. Besides, the growth is 69.8% in assay [13]; 79.8% in assay [14]; 80.6% in assay [15]; 48.3% in assay [16]; 76.2% in assay [17]; 48.6% in assay [18].
For the molecule `O=C1C(OCCOc2ccccc2)=C(OCCOc2ccccc2)C(=O)c2ccccc21`, the growth in assay [1] is 26.7%; in assay [2], 107%; in assay [3], 69.4%; in assay [4], 57.6%; in assay [5], 18.9%; in [6], 44.4%. The growth in assay [7] was 13.6%; in assay [9], 22.6%; in assay [10], 93.5%; in assay [11], 103%; in assay [12], 51.8%; in assay [13] it was 46.9%. Further, the growth in assay [14] was 116%; in [15], 73.5%; in assay [20], 94.7%; in [18] it was 82.9%.
On to `Cc1nn2c(-c3nc4ccc(Cl)cc4[nH]3)c(-c3ccc(F)cc3)nc2s1`, for which the growth was 76.4% in assay [1]; 94.4% in assay [2]; 86.3% in assay [3]; 112% in [4]; 97.6% in assay [5]; 78.6% in assay [6]. Also, the growth is 90.9% in assay [7]; 91.6% in [8]; 91.1% in assay [9]; 93.8% in [10]; 106% in assay [12]; 86.9% in assay [13]. Besides, the growth is 97.1% in assay [14]; 102% in assay [15]; 94.8% in [16]; 76.8% in assay [20]; 72% in [17]; 72.6% in [18].
On to `N#Cc1c(-c2cccc(F)c2)cc(-c2ccc(Br)s2)[nH]c1=O`, for which the growth in assay [1] was 27.2%; in assay [2], 118%; in [3] it was 61.2%; in [4], 78.4%; in [5], 56.2%; in assay [6] it was 78.2%. Further, the growth was 68.8% in assay [7]; 57.9% in assay [8]; 61.7% in assay [9]; 71.3% in assay [10]; 89.3% in [11]; 92.4% in [12]. Also, the growth in [13] is 74.1%; in [14], 108%; in [15] it was 91.9%; in assay [16] it was 49.8%; in assay [17] it was 90.7%; in assay [18], 82.6%.
